Measurements reported in PubChem BioAssay AID1159580 (chemical genetic matrix, 2015).
Several values for one entry are separate records, joined by “and”; a condition that tells them apart may be missing. Equal values may be shown once. About 2,000 (36%) of roughly 5,500 compounds were called active. Roughly 18% stayed inconclusive and do not appear here. This is one part of the list. A number with no mark means an inactive call. No stated cut-off is given here; in the data, active means normalized growth mostly below about 0.91 (no sharp cut-off); inconclusive means no clear call, values can overlap the other calls; inactive means mostly above about 0.92.

Assay: chemical genetic growth profiling, strain panel (AID 1159580);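 further: tested at 20 µM; growth read once vehicle control cultures reached saturation at 30 °C; 1 = growth at the plate median or of vehicle wells; lower values mean less growth of the strain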
Settings: growth OD
[1] = S. cerevisiae deletion strains, locus YAL013W, strain DEP1, hits give low values
[2] = S. cerevisiae deletion strains, locus YAL040C, strain CLN3, hits give low values
[3] = S. cerevisiae deletion strains, locus YDR363W, strain ESC2, hits give low values
[4] = S. cerevisiae deletion strains, locus YER002W, strain NOP16, hits give low values
[5] = S. cerevisiae deletion strains, locus YMR263W, strain SAP30, hits give low values
[6] = S. cerevisiae deletion strains, locus YNL175C, strain NOP13, hits give low values
[7] = S. cerevisiae deletion strains, locus YNL197C, strain WHI3, hits give low values
[8] = S. cerevisiae deletion strains, locus YNL224C, strain SQS1, hits give low values
[9] = S. cerevisiae deletion strains, locus YOR083W, strain WHI5 (second series), hits give low values
[10] = S. cerevisiae deletion strains, locus YGR078C, strain PAC10, hits give low values
[11] = S. cerevisiae deletion strains, locus YJR075W, strain HOC1, hits give low values
[12] = S. cerevisiae deletion strains, locus YMR307W, strain GAS1, hits give low values
[13] = S. cerevisiae deletion strains, locus YNL128W, strain TEP1, hits give low values
[14] = S. cerevisiae deletion strains, locus YNL153C, strain GIM3, hits give low values

With `CCN(c1nc(N)c(C(=O)N=C(N)N)nc1Cl)C(C)C` the normalized growth [1] was 1, the normalized growth [2] was 1 and the normalized growth [3] was 0.989. For the same compound, the normalized growth [4] was 1.04, the normalized growth [5] was 1 and the normalized growth [6] was 1.04. It also gave a normalized growth [7] of 1.02, a normalized growth [8] of 1.06 and a normalized growth [9] of 1.02.

Compound `CN(C)c1nc(N)c(C(=O)N=C(N)N)nc1Cl` has a normalized growth [1] of 1.01, a normalized growth [2] of 1 and a normalized growth (S. cerevisiae deletion strains, locus YBR021W, strain FUR4, hits give low values) of 1.01. It also gave a normalized growth (S. cerevisiae deletion strains, locus YBR229C, strain ROT2, hits give low values) of 1.01, a normalized growth (S. cerevisiae deletion strains, locus YCL029C, strain bik1, hits give low values) of 1.01 and a normalized growth (S. cerevisiae deletion strains, locus YDL035C, strain GPR1, hits give low values) of 1.03. For the same compound, the normalized growth (S. cerevisiae deletion strains, locus YDL074C, strain BRE1, hits give low values) was 0.983, the normalized growth (S. cerevisiae deletion strains, locus YDL101C, strain DUN1, hits give low values) was 1.01 and the normalized growth (S. cerevisiae deletion strains, locus YDL134C, strain PPH21, hits give low values) was 0.999. The normalized growth (S. cerevisiae deletion strains, locus YDL185W, strain tfp1, hits give low values) was 1.01, the normalized growth (S. cerevisiae deletion strains, locus YDL192W, strain arf1, hits give low values) was 1.01 and the normalized growth (S. cerevisiae deletion strains, locus YDR101C, strain arx1, hits give low values) was 1. The normalized growth (S. cerevisiae deletion strains, locus YDR150W, strain NUM1, hits give low values) was 0.982 and 0.999, the normalized growth (S. cerevisiae deletion strains, locus YDR162C, strain NBP2, hits give low values) was 0.985 and the normalized growth (S. cerevisiae deletion strains, locus YDR318W, strain mcm21, hits give low values) was 1.02. For the same compound, the normalized growth [3] was 1, the normalized growth (S. cerevisiae deletion strains, locus YDR388W, hits give low values) was 1 and the normalized growth (S. cerevisiae deletion strains, locus YDR502C, strain sam2, hits give low values) was 0.983. For the same compound, the normalized growth (S. cerevisiae deletion strains, locus YEL061C, strain CIN8, hits give low values) was 1.01, the normalized growth [4] was 1.01 and the normalized growth (S. cerevisiae deletion strains, locus YER110C, hits give low values) was 1.02. For the same compound, the normalized growth (S. cerevisiae deletion strains, locus YER155C, strain BEM2, hits give low values) was 1.01, the normalized growth (S. cerevisiae deletion strains, locus YER167W, strain BCK2, hits give low values) was 1.02 and the normalized growth (S. cerevisiae deletion strains, locus YGL078C, strain dbp3, hits give low values) was 0.989. The normalized growth (S. cerevisiae deletion strains, locus YGL086W, strain mad1, hits give low values) was 1.02, the normalized growth (S. cerevisiae deletion strains, locus YGL248W, strain PDE1, hits give low values) was 1 and the normalized growth [10] was 0.99. The normalized growth (S. cerevisiae deletion strains, locus YGR135W, strain pre9, hits give low values) was 0.967, the normalized growth (S. cerevisiae deletion strains, locus YGR229C, strain SMI1, hits give low values) was 1 and the normalized growth (S. cerevisiae deletion strains, locus YGR252W, strain gcn5, hits give low values) was 1.02. For the same compound, the normalized growth (S. cerevisiae deletion strains, locus YHR030C, strain SLT2, hits give low values) was 1.01, the normalized growth (S. cerevisiae deletion strains, locus YHR079C, strain IRE1 (second series), hits give low values) was 1.01 and the normalized growth (S. cerevisiae deletion strains, locus YHR094C, strain hxt1, hits give low values) was 0.998. It also gave a normalized growth (S. cerevisiae deletion strains, locus YHR129C, strain ARP1, hits give low values) of 1.01, a normalized growth (S. cerevisiae deletion strains, locus YHR200W, strain rpn10, hits give low values) of 1 and a normalized growth (S. cerevisiae deletion strains, locus YIL066C, strain RNR3, hits give low values) of 1.02. It also gave a normalized growth (S. cerevisiae deletion strains, locus YIL073C, strain SPO22, hits give low values) of 1.07, a normalized growth (S. cerevisiae deletion strains, locus YIL125W, strain kgd1, hits give low values) of 1 and a normalized growth (S. cerevisiae deletion strains, locus YIR030C, strain dcg1, hits give low values) of 0.998. The normalized growth (S. cerevisiae deletion strains, locus YJL095W, strain BCK1, hits give low values) was 0.997, the normalized growth (S. cerevisiae deletion strains, locus YJL134W, strain LCB3, hits give low values) was 1 and the normalized growth (S. cerevisiae deletion strains, locus YJL168C, strain set2, hits give low values) was 1. It also gave a normalized growth (S. cerevisiae deletion strains, locus YJL187C, strain SWE1 (second series), hits give low values) of 0.988, a normalized growth (S. cerevisiae deletion strains, locus YJR043C, strain POL32, hits give low values) of 1.03 and a normalized growth [11] of 1.01. It also gave a normalized growth (S. cerevisiae deletion strains, locus YKL009W, strain mrt4, hits give low values) of 1.06, a normalized growth (S. cerevisiae deletion strains, locus YKL068W, hits give low values) of 0.997 and a normalized growth (S. cerevisiae deletion strains, locus YKL085W, strain MDH1 (second series), hits give low values) of 1.01. For the same compound, the normalized growth (S. cerevisiae deletion strains, locus YKL085W, strain MDH1, hits give low values) was 1.01, the normalized growth (S. cerevisiae deletion strains, locus YKL190W, strain CNB1, hits give low values) was 1.01 and the normalized growth (S. cerevisiae deletion strains, locus YKR001C, strain vps1, hits give low values) was 1.02. The normalized growth (S. cerevisiae deletion strains, locus YLR039C, strain RIC1, hits give low values) was 1.06, the normalized growth (S. cerevisiae deletion strains, locus YLR058C, strain SHM2, hits give low values) was 1.01 and the normalized growth (S. cerevisiae deletion strains, locus YLR102C, strain apc9, hits give low values) was 1. For the same compound, the normalized growth (S. cerevisiae deletion strains, locus YLR262C, strain YPT6, hits give low values) was 1.04, the normalized growth (S. cerevisiae deletion strains, locus YLR268W, strain sec22, hits give low values) was 0.988 and the normalized growth (S. cerevisiae deletion strains, locus YLR330W, strain CHS5, hits give low values) was 1.01. It also gave a normalized growth (S. cerevisiae deletion strains, locus YLR342W, strain FKS1 (second series), hits give low values) of 1.07, a normalized growth (S. cerevisiae deletion strains, locus YLR371W, strain rom2, hits give low values) of 1.01 and a normalized growth (S. cerevisiae deletion strains, locus YLR418C, strain cdc73, hits give low values) of 0.925. The normalized growth (S. cerevisiae deletion strains, locus YML016C, strain PPZ1, hits give low values) was 1, the normalized growth (S. cerevisiae deletion strains, locus YML032C, strain rad52, hits give low values) was 1.03 and the normalized growth (S. cerevisiae deletion strains, locus YML124C, strain tub3, hits give low values) was 0.999. It also gave a normalized growth (S. cerevisiae deletion strains, locus YMR078C, strain ctf18, hits give low values) of 1.01, a normalized growth (S. cerevisiae deletion strains, locus YMR223W, strain ubp8, hits give low values) of 1.02 and a normalized growth [5] of 0.988. For the same compound, the normalized growth [12] was 1.06, the normalized growth (S. cerevisiae deletion strains, locus YNL067W, strain RPL9B, hits give low values) was 0.986 and the normalized growth [13] was 1.01. For the same compound, the normalized growth [14] was 0.999 and 0.967, the normalized growth [6] was 1.01 and the normalized growth [7] was 1. The normalized growth [8] was 1.01, the normalized growth (S. cerevisiae deletion strains, locus YNL233W, strain BNI4, hits give low values) was 0.989 and the normalized growth (S. cerevisiae deletion strains, locus YNL250W, strain rad50, hits give low values) was 1.01. The normalized growth (S. cerevisiae deletion strains, locus YNL271C, strain bni1, hits give low values) was 1.01, the normalized growth (S. cerevisiae deletion strains, locus YNL298W, strain CLA4, hits give low values) was 1.01 and the normalized growth (S. cerevisiae deletion strains, locus YNL307C, strain MCK1, hits give low values) was 1.02. It also gave a normalized growth (S. cerevisiae deletion strains, locus YNL322C, strain KRE1, hits give low values) of 1.01, a normalized growth (S. cerevisiae deletion strains, locus YNR052C, strain pop2, hits give low values) of 1.02 and a normalized growth (S. cerevisiae deletion strains, locus YOL006C, strain TOP1, hits give low values) of 0.981. It also gave a normalized growth (S. cerevisiae deletion strains, locus YOL012C, strain htz1) of 1.37, a normalized growth (S. cerevisiae deletion strains, locus YOL147C, strain pex11, hits give low values) of 1.01 and a normalized growth (S. cerevisiae deletion strains, locus YOR061W, strain CKA2, hits give low values) of 1.01. For the same compound, the normalized growth (S. cerevisiae deletion strains, locus YOR069W, strain VPS5, hits give low values) was 1.01, the normalized growth [9] was 1.01 and the normalized growth (S. cerevisiae deletion strains, locus YOR136W, strain idh2, hits give low values) was 1. It also gave a normalized growth (S. cerevisiae deletion strains, locus YOR144C, strain elg1, hits give low values) of 1, a normalized growth (S. cerevisiae deletion strains, locus YOR184W, strain ser1, hits give low values) of 1.05 and a normalized growth (S. cerevisiae deletion strains, locus YOR316C, strain cot1, hits give low values) of 1. For the same compound, the normalized growth (S. cerevisiae deletion strains, locus YPL055C, strain LGE1, hits give low values) was 0.956, the normalized growth (S. cerevisiae deletion strains, locus YPL241C, strain CIN2, hits give low values) was 0.999 and the normalized growth (S. cerevisiae deletion strains, locus YPR119W, strain clb2, hits give low values) was 0.988. It also gave a normalized growth (S. cerevisiae deletion strains, locus YPR141C, strain kar3, hits give low values) of 0.999, a normalized growth (S. cerevisiae deletion strains, locus YPR163C, strain tif3, hits give low values) of 0.999 and a normalized growth (S. cerevisiae deletion strains, locus YPR167C, strain met16, hits give low values) of 1. For the same compound, the normalized growth (S. cerevisiae deletion strains, strain wtn01, hits give low values) was 0.997 and the normalized growth (S. cerevisiae strains, strain wild type, hits give low values) was 1.01.

With `CC(C)CN(C)c1nc(N)c(C(=O)N=C(N)N)nc1Cl` the normalized growth [2] was 0.968, the normalized growth (S. cerevisiae deletion strains, locus YCL061C, strain MRC1 (second series), hits give low values) was 0.963 and the normalized growth [4] was 1.04. The normalized growth [10] was 0.99, the normalized growth [11] was 0.957 and the normalized growth [5] was 0.986. For the same compound, the normalized growth [12] was 0.971, the normalized growth [13] was 0.986 and the normalized growth [14] was 0.855. For the same compound, the normalized growth [6] was 1.01, the normalized growth [7] was 1 and the normalized growth [8] was 1.03. The normalized growth [9] was 0.866 (active).
